Results as given in the supplement of paper PMC3545927.
The other results are listed elsewhere or left out. No count for the full screen is at hand.

B1: HC1825 (peptide)
chain: CALTPCSGSWAGNASASA
B2: HC1206 (peptide)
chain: CAVEIRQVGDAGNASASA
B3: HC1222 (peptide)
chain: CATELDGVRLAGNASASA
B4: FS-1714 (peptide)
chain: CARHKRGRGDAGNASASA
B5: FS-1916 (peptide)
chain: CARQNRSVRLAGNASASA
B6: FS-956 (peptide)
chain: CARQNRWKRQAGNASASA
B7: FS-493 (peptide)
chain: CARQNREKRFAGNASASA
B8: FS-1715 (peptide)
chain: CARHLREVGDAGNASASA
B9: FS-3040 (peptide)
chain: CARQNRGFRAAGNASASA
B10: HC829 (peptide)
chain: CAETAGARLVAGNASASA
B11: HC568 (peptide)
chain: CAAASCGGVVAGNASASA
B12: HC2081 (peptide)
chain: CAVVCCSMNYAGNASASA
B13: HC381 (peptide)
chain: CALFYHHKFNAGNASASA
B14: FS-2940 (peptide)
chain: CARHLRNVYAAGNASASA
B15: FS-2939 (peptide)
chain: CARHLRANMTAGNASASA
B16: FS-706 (peptide)
chain: CARHLREKRFAGNASASA
B17: HC1711 (peptide)
chain: CAMEDCSQHLAGNASASA
B18: HC682 (peptide)
chain: CAIITSLTGRAGNASASA
B19: HC2273 (peptide)
chain: CARLEVVTSTAGNASASA
B20: FS-3003 (peptide)
chain: CARNARNVSQAGNASASA
B21: FS-3002 (peptide)
chain: CARNARHADGAGNASASA
B22: FS-1755 (peptide)
chain: CARNARIVHLAGNASASA
B23: FS-2429 (peptide)
chain: CARLARFADGAGNASASA
B24: HC199 (peptide)
chain: CAAQPGYPWPAGNASASA
B25: HC1237 (peptide)
chain: CAEYPVGSQLAGNASASA
B26: FS-2587 (peptide)
chain: CARQKRSINLAGNASASA
B27: HC1012 (peptide)
chain: CAREFDEMEEAGNASASA
B28: FS-2244 (peptide)
chain: CARVNRSVHEAGNASASA
B29: FS-2174 (peptide)
chain: CARQTRSSTEAGNASASA
B30: FS-3260 (peptide)
chain: CARQKRSMEEAGNASASA
B31: FS-1813 (peptide)
chain: CAVEKRGVHEAGNASASA
B32: HC2572 (peptide)
chain: CASTPCSAHEAGNASASA
B33: FS-3036 (peptide)
chain: CARQKRSIHEAGNASASA

Biological target: furin, P09958
Sequence (P09958 whole entry): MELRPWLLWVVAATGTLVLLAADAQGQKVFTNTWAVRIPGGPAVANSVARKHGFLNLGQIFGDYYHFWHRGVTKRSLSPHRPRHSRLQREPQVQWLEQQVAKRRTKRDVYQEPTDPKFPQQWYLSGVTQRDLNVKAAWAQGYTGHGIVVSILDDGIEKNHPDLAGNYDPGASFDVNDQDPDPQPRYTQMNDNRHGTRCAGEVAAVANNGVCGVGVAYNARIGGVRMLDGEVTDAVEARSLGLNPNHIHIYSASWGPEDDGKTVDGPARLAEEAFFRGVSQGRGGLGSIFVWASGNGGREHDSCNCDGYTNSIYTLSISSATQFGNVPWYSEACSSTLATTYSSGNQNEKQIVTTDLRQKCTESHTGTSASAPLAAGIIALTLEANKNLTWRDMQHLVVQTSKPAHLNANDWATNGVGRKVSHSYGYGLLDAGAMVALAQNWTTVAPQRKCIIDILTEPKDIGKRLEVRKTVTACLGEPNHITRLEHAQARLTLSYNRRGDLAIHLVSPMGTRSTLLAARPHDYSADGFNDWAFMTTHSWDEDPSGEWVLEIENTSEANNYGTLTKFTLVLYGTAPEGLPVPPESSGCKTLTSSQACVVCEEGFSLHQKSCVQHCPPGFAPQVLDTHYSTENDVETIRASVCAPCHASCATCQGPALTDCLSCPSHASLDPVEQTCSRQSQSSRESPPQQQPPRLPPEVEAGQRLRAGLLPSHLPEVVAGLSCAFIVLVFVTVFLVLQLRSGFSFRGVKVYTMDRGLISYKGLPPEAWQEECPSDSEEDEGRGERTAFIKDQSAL
Test: furin cleavage Z-score vs untreated control; higher = more cleavage, active = 3.5 or more, inactive = 1 or less, 8 variable residues between constant flanks
Procedure, shortened: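 Reactions of 0.01 ml ran for 7.5, 15 or 30 min in 50 mM HEPES pH 7.5 with CaCl2 and NaCl, at 1:10 enzyme:substrate. In them, purified furin acted on bead-held 8-mer peptides fused to a cDNA oligonucleotide. The cleavage Z-score was obtained by lowess-adjusting log sequencing counts of released DNA against furin-free reactions and scaling by median absolute deviation.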

| Sequence | furin cleavage Z-score (7.5 min) | furin cleavage Z-score (15 min) | furin cleavage Z-score (30 min) |
| --- | --- | --- | --- |
| B1 | -0.28 (inactive) | -0.817 (inactive) | -0.734 (inactive) |
| B2 | -0.56 (inactive) | -1.09 (inactive) | -1.86 (inactive) |
| B3 | -1.97 (inactive) | -0.317 (inactive) | -1.04 (inactive) |
| B4 | 0.301 (inactive) | 2.2 | 1.5 |
| B5 | 2.12 | 3.53 (active) | 4 (active) |
| B6 | 13.6 (active) | 16.1 (active) | 9.49 (active) |
| B7 | 8.07 (active) | 9.73 (active) | 9.9 (active) |
| B8 | 2.58 | 3.76 (active) | 3.94 (active) |
| B9 | -0.161 (inactive) | 0.266 (inactive) | 0.111 (inactive) |
| B10 | 1.45 | 1.12 | -1.04 (inactive) |
| B11 | -0.496 (inactive) | -0.825 (inactive) | 0.0661 (inactive) |
| B12 | -0.198 (inactive) | -1.19 (inactive) | -1.03 (inactive) |
| B13 | -0.625 (inactive) | -2.1 (inactive) | -0.731 (inactive) |
| B14 | 0.638 (inactive) | -0.594 (inactive) | 1.3 |
| B15 | -0.54 (inactive) | -1.02 (inactive) | -1.63 (inactive) |
| B16 | 6.75 (active) | 9.12 (active) | 10.1 (active) |
| B17 | 0.722 (inactive) | 2.02 | 1.16 |

| Sequence | furin cleavage Z-score (7.5 min) | furin cleavage Z-score (15 min) | furin cleavage Z-score (30 min) |
| --- | --- | --- | --- |
| B18 | -0.473 (inactive) | 0.458 (inactive) | 0.0661 (inactive) |
| B19 | 0.609 (inactive) | 1.11 | -1.08 (inactive) |
| B20 | 4.25 (active) | 6.14 (active) | 5.98 (active) |
| B21 | 3.28 | 5.44 (active) | 3.84 (active) |
| B22 | 0.861 (inactive) | 0.108 (inactive) | -0.00636 (inactive) |
| B23 | -1.13 (inactive) | 2.8 | 0.514 (inactive) |
| B24 | 0.109 (inactive) | 0.367 (inactive) | 0.143 (inactive) |
| B25 | -1.22 (inactive) | -1.49 (inactive) | -1.3 (inactive) |
| B26 | 7.01 (active) | 6.9 (active) | 10.1 (active) |
| B27 | -0.916 (inactive) | -1.39 (inactive) | -1.93 (inactive) |
| B28 | 0.826 (inactive) | 3.34 | 3.78 (active) |
| B29 | 0.51 (inactive) | 2.13 | 2.17 |
| B30 | 7.94 (active) | 7.89 (active) | 8.14 (active) |
| B31 | -1.62 (inactive) | -0.803 (inactive) | -0.675 (inactive) |
| B32 | -0.869 (inactive) | -0.151 (inactive) | 0.67 (inactive) |
| B33 | 9.78 (active) | 11 (active) | 9.29 (active) |
